Reference: PubChem BioAssay (NCI)
Several values for one entry are separate records, joined by “and”; a condition that tells them apart may be missing. Identical values can stand only once. The panel holds about 83,000 compounds, 20% with a hit somewhere; the sample as a whole holds those more often.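 Activity criterion: percent growth below 10, measured after cells in 96-well plates were exposed to a single compound concentration for 48 hours.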 Activity calls are given as the source filed them.

How the values were obtained:
Assay in all cases: NCI-60 one-dose screen, 48 h (100 = growth as untreated, 0 = no growth, -100 = all killed)
T-47D breast = test system: T-47D breast
BT-549 breast = test system: BT-549 breast
MDA-MB-435 melanoma = test system: MDA-MB-435 melanoma
SW-620 colon = test system: SW-620 colon
MCF7 breast = test system: MCF7 breast
HCT-116 colon = test system: HCT-116 colon
HCC-2998 colon = test system: HCC-2998 colon
KM12 colon = test system: KM12 colon

Measured: growth

CC(=O)/C=C/c1ccc(N(CCO)Cc2ccc(C(C)(C)C)cc2)cc1
active: T-47D breast; 100 µM -83.2% | BT-549 breast; 100 µM -88.9% | MDA-MB-435 melanoma; 100 µM -94.4% | SW-620 colon; 100 µM -91.8% | MCF7 breast; 100 µM -55.4% | HCT-116 colon; 100 µM -98.1% | HCC-2998 colon; 100 µM -89.2% | KM12 colon; 100 µM -78.2%
inactive: T-47D breast; 10 µM 60.2% | BT-549 breast; 10 µM 79% | MDA-MB-435 melanoma; 10 µM 80.7% | SW-620 colon; 10 µM 83.9% | MCF7 breast; 10 µM 62.9% | HCT-116 colon; 10 µM 67.2% | HCC-2998 colon; 10 µM 86.7% | KM12 colon; 10 µM 81.2%

COc1ccc2c(c1)CCNC21C(=O)Nc2c(Br)cc(Br)cc21 (stereo unspecified)
inactive: T-47D breast; 10 µM unless noted 90.3% | BT-549 breast; 10 µM unless noted 103% | MDA-MB-435 melanoma; 10 µM unless noted 101% | SW-620 colon; 10 µM unless noted 97.4% | MCF7 breast; 10 µM unless noted 101% | HCT-116 colon; 10 µM unless noted 103% | HCC-2998 colon; 10 µM unless noted 105%

O=S(=O)(O)c1ccc(N=Nc2ccc(N=Nc3cccc4ccccc34)c(S(=O)(=O)O)c2)cc1
inactive: T-47D breast; 10 µM unless noted 81.3% | BT-549 breast; 10 µM unless noted 108% | MDA-MB-435 melanoma; 10 µM unless noted 108% | SW-620 colon; 10 µM unless noted 96.2% | MCF7 breast; 10 µM unless noted 78.1% | HCT-116 colon; 10 µM unless noted 102% | HCC-2998 colon; 10 µM unless noted 108%

Cc1n(Cc2ccc3ccccc3c2)c(Cl)c(Cl)[n+]1Cc1ccc2ccccc2c1
active: MDA-MB-435 melanoma; 10 µM unless noted -2.29%
inactive: T-47D breast; 10 µM unless noted 10.3% | BT-549 breast; 10 µM unless noted 26.8% | SW-620 colon; 10 µM unless noted 40.5% | MCF7 breast; 10 µM unless noted 21.4% | HCT-116 colon; 10 µM unless noted 18.2% | HCC-2998 colon; 10 µM unless noted 17.3%

CN(C)CCNc1ncc(F)c(-c2cnc3cc(-c4cnn(C)c4)ccn23)n1
inactive: T-47D breast; 0.005 µM 110% | T-47D breast; 30 µM 81.7% | BT-549 breast; 0.005 µM 97.8% | BT-549 breast; 30 µM 69.4% | MDA-MB-435 melanoma; 0.005 µM 101% | MDA-MB-435 melanoma; 30 µM 43.1% | SW-620 colon; 0.005 µM 103% | SW-620 colon; 30 µM 25.7% | MCF7 breast; 0.005 µM 93.9% | MCF7 breast; 30 µM 49.5% | HCT-116 colon; 0.005 µM 100% | HCT-116 colon; 30 µM 24.3% | HCC-2998 colon; 0.005 µM 116% | HCC-2998 colon; 30 µM 54.5% | KM12 colon; 0.005 µM 87.8% | KM12 colon; 30 µM 10.7%

C=C(C)[C@@H]1CC[C@]2(C(=O)N3CCN(C)CC3)CC[C@]3(C)[C@H](CC[C@@H]4[C@@]5(C)CC(CCCNC(C)=O)(CCCNC(C)=O)[C@H](OC(C)=O)C(C)(C)[C@@H]5CC[C@]43C)[C@@H]12
inactive: T-47D breast; 10 µM unless noted 89.9% | BT-549 breast; 10 µM unless noted 104% | MDA-MB-435 melanoma; 10 µM unless noted 94.4% | SW-620 colon; 10 µM unless noted 99.2% | MCF7 breast; 10 µM unless noted 89.1% | HCT-116 colon; 10 µM unless noted 90.7% | HCC-2998 colon; 10 µM unless noted 106%

COc1c(NC=O)c2c(c([N+](=O)[O-])c1OC)C(=O)OC2
inactive: T-47D breast; 10 µM unless noted 109% and 93.1% | BT-549 breast; 10 µM unless noted 94.4% | MDA-MB-435 melanoma; 10 µM unless noted 115% and 101% | SW-620 colon; 10 µM unless noted 109% and 103% | MCF7 breast; 10 µM unless noted 97.2% and 89.6% | HCT-116 colon; 10 µM unless noted 108% and 106% | HCC-2998 colon; 10 µM unless noted 105% and 89.9%

COc1ccc(Nc2nn3c(SCC(=O)c4ccc(C)cc4)nnc3s2)cc1
inactive: T-47D breast; 10 µM unless noted 73.2% | BT-549 breast; 10 µM unless noted 92.2% | MDA-MB-435 melanoma; 10 µM unless noted 105% | SW-620 colon; 10 µM unless noted 98.1% | MCF7 breast; 10 µM unless noted 91.8% | HCT-116 colon; 10 µM unless noted 106% | HCC-2998 colon; 10 µM unless noted 111%

CCCNNC(=O)/C=C/c1ccc(CNCCc2c(C)[nH]c3ccccc23)cc1
inactive: BT-549 breast; 10 µM unless noted 62.2% [2.5 µM] | MDA-MB-435 melanoma; 10 µM unless noted 14% [2.5 µM] | SW-620 colon; 10 µM unless noted 10.7% [2.5 µM] | MCF7 breast; 10 µM unless noted 24.2% [2.5 µM] | HCC-2998 colon; 10 µM unless noted 13.3% [2.5 µM]
active: T-47D breast; 10 µM unless noted -7.33% [2.5 µM] | HCT-116 colon; 10 µM unless noted 0.525% [2.5 µM]

O=C1c2cc3c(cc2-c2c1c1ccc(Cl)cc1c(=O)n2CCCn1ccnc1)OCO3
inactive: HCC-2998 colon; 10 µM unless noted 15%
active: T-47D breast; 10 µM unless noted -0.548% | BT-549 breast; 10 µM unless noted -20.3% | MDA-MB-435 melanoma; 10 µM unless noted -58.8% | SW-620 colon; 10 µM unless noted 1.05% | MCF7 breast; 10 µM unless noted -9.33% | HCT-116 colon; 10 µM unless noted -23%

N=C(N)c1ccc(-c2ccc(-c3ccc(F)cc3)s2)nc1
inactive: T-47D breast; 10 µM unless noted 76.3% | BT-549 breast; 10 µM unless noted 82.1% | MDA-MB-435 melanoma; 10 µM unless noted 70.2% | SW-620 colon; 10 µM unless noted 26% | MCF7 breast; 10 µM unless noted 21.9% | HCC-2998 colon; 10 µM unless noted 16.2%
active: HCT-116 colon; 10 µM unless noted 3.54%

Cc1[nH]c(C(=O)Nc2nc3ccc(NC(=O)CCN)cc3s2)c(Cl)c1Cl
inactive: T-47D breast; 10 µM unless noted 54.8% | BT-549 breast; 10 µM unless noted 88.9% | MDA-MB-435 melanoma; 10 µM unless noted 91.3% | SW-620 colon; 10 µM unless noted 43.7% | MCF7 breast; 10 µM unless noted 52.3% | HCT-116 colon; 10 µM unless noted 59.9% | HCC-2998 colon; 10 µM unless noted 96.4%

COc1ccc(C(=O)/C=C/c2ccc(OCc3ccc(Cl)cc3)cc2)cc1OC
inactive: T-47D breast; 10 µM 73.8% | T-47D breast; 100 µM 41.5% | BT-549 breast; 10 µM 115% | BT-549 breast; 100 µM 22% | MDA-MB-435 melanoma; 10 µM 90.7% | MDA-MB-435 melanoma; 100 µM 43.7% | MCF7 breast; 10 µM 84.2% | HCT-116 colon; 10 µM 90.2% | HCC-2998 colon; 10 µM 101% | HCC-2998 colon; 100 µM 44% | KM12 colon; 10 µM 90.7% | KM12 colon; 100 µM 21.4%
active: MCF7 breast; 100 µM 9.31% | HCT-116 colon; 100 µM -25.8%
